# An excerpt weighted towards active compounds, which were near 1.8% of everything screened.
# MazEF act = activators of E. coli MazEF toxin-antitoxin RNase | P0AE70 | FAM/BHQ RNA-DNA oligo cleavage fluorescence, 5 h | activation, % at 20 µM | 350,000 compounds, 0.32% hits; in the data active means activation above about 50%
# Target sequence (P0AE70 whole entry, looked up): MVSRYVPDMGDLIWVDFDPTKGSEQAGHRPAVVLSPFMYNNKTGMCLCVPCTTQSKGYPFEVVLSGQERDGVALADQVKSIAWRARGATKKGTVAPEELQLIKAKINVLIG
# PfHsp40 yeast = rescue of PfHsp40-mediated yeast toxicity. growth rescue, % at 12.5 µM. S. cerevisiae expressing PfHsp40, growth rescue, ATP luminescence. 340,000 compounds, 0.68% hits; in the data active means growth rescue above about 28%, passing the limit was not always enough;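 further: yeast W303a lacking pdr1 and pdr3 grown in galactose medium; growth measured after three days at 30 °C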
# SSB-PriA inh = blocks PriA binding to SSB C-terminal tail; AlphaScreen SSBct-PriA binding, biotinylated peptide; inhibition, % at 33 µM; 430,000 compounds, 0.6% hits; AID 1272365; in the data active means inhibition mostly above about 37%, no sharp cut-off; inactive means mostly below about 20%
# PrP 5UTR inh = suppresses PrP 5' UTR mRNA reporter expression; cell-based PrP 5' UTR mRNA reporter, plate reader; inhibition, % (concentration not given with the values); 340,000 compounds, 0.35% hits; AID 488862; in the data active means inhibition above about 52%
# PrPC TRFRET = cell surface PrPC inhibition, primary TR-FRET screen; P04156; TR-FRET read-out; inhibition, % at 13.8 µM; 370,000 compounds, 0.43% hits; AID 720596; in the data active means inhibition above about 24%
# A number is an active result; – = inactive; · = not tested or not shown; + = active, no number; ! = a repeat was not active.
SMILES,MazEF act,PfHsp40 yeast,SSB-PriA inh,PrP 5UTR inh,PrPC TRFRET
CCOC(=O)c1ccc(NC(=S)N(Cc2cccnc2)Cc2ccco2)cc1,–,389,–,–,–
O=C(O)CCC1(CCC(=O)O)c2ccccc2-c2ccccc21,–,–,–,–,–
O=C(CSc1ccc(-c2ccccn2)nn1)NCc1ccc(Cl)cc1,–,331,–,–,–
CC1C/C(=C/c2ccncc2)C(=O)/C(=C/c2ccncc2)C1 (stereo not given),–,51,–,–,–
COc1cc2c(cc1/C=C/[N+](=O)[O-])OCO2,–,241.9,–,–,–
C/C(=N/NC(=O)c1ccncc1)c1cc2ccc(O)cc2oc1=O,+,–,·,–,–
CCOC(=O)c1sc2nc(CC(=O)OC)nc(NCCN(CC)CC)c2c1C,–,74.2,–,–,–
COc1ccc(-c2ccc3c(c2)O/C(=C\c2ccsc2)C3=O)cn1,–,–,–,–,–
Cc1ccc(C)c(CC(=O)Nc2nnc(-c3ccno3)o2)c1,·,·,56,·,·
COc1ccc(C(=O)Nc2ccc3[nH]ncc3c2)cc1,–,–,–,–,–
O=C(Nc1nc(-c2ccccn2)cs1)c1c[n+]2cccnc2[nH]1,·,·,99.0,·,·
C=CCn1c(SCn2nnc3ccccc3c2=O)nnc1-c1ccc(Br)cc1,–,114,–,–,–
O=C(COC(=O)c1ccc(F)cc1)NC1CC1,–,–,–,–,–
COc1ccc(C2CC(=O)C3=C(C2)NC(C)=C(C(=O)Nc2ccccc2C)C3c2coc3ccc(C)cc3c2=O)cc1OC (stereo not given),–,63.1,–,–,–
Cc1ccc(CNC(=O)CSc2ccc(-c3cccs3)nn2)cc1,–,–,–,–,–
CCC(C)n1c(NC(=O)c2ccccc2)c(C#N)c2nc3ccccc3nc21 (stereo not given),–,–,58,–,–
NC(=NOC(=O)Cc1ccc([N+](=O)[O-])cc1)c1ccccn1,·,·,42,·,·
COc1ccc(NCc2ccc3c(c2)OCO3)cc1Cl,–,–,–,–,–
O=C(NN=C1C(=O)c2cccc3cccc1c23)c1ccc(Cl)cc1,·,·,–,·,·
O=c1[nH]c2ccc(NCc3ccccc3OCc3ccc(Cl)cc3)cc2[nH]1,–,–,92,–,–
COc1cnc(-c2ccccn2)nc1OC,·,·,112,·,·
Cc1cc(C)c2[nH]c3nc(SCC(=O)O)nnc3c2c1,–,–,–,–,–
N#CC1=C(N)SC(N)=C(C#N)C1c1c(Cl)cccc1Cl,–,–,–,–,41
Cc1cc(NC(=O)COc2ccccc2F)n(-c2nc3c(cnn3-c3cccc(C)c3C)c(=O)[nH]2)n1,·,·,43,·,·
COC(=O)C(CSCc1ccccc1)NC(=O)CCNC(=O)OCc1ccccc1 (stereo not given),–,·,·,·,–
SMILES,MazEF act,PfHsp40 yeast,SSB-PriA inh,PrP 5UTR inh,PrPC TRFRET
Nc1nc(Cn2nnc(-c3ccccc3F)n2)nc(N2CCOCC2)n1,–,40,–,–,–
COC(=O)CCC(=O)OC1(C)C(=O)C=C2C=C(C3CC3)N(Cc3ccco3)C=C2C1=O (stereo not given),–,–,–,–,–
CC1SCC(=NOCc2c(Cl)cccc2Cl)CS1 (stereo not given),–,59,–,–,–
COc1ccc(S(=O)(=O)Nc2ccc(C(=O)Nc3nc(-c4ccccn4)cs3)cc2)cc1,·,·,95.0,·,·
CCCCNC(=O)c1ccc(NS(=O)(=O)c2ccccc2)cc1,–,–,–,–,–
COCCN1Cc2cccc(C(=O)Nc3ccc(S(=O)(=O)N4CCOCC4)cc3)c2C1=O,–,–,–,–,–
O=C(N/C=N/OCc1ccc(Cl)cc1Cl)NOCc1c(Cl)cccc1Cl,80,–,–,–,–
CCCCNc1c(-c2ccc(SC3CCCCC3)cc2)nc2ccccn12,–,–,–,–,–
CCCN1C2CCCC1CC(NC(=O)c1ccccc1Br)C2 (stereo not given),–,–,–,–,–
COc1ccc(/C=C/c2cc(=O)c3cc(Cl)ccc3o2)cc1,54,–,–,–,–
Cc1cc(C)c2sc(N(CCCN(C)C)C(=O)c3ccc(S(=O)(=O)N4CCCc5ccccc54)cc3)nc2c1,–,–,47.0!,–,–
CCC(=O)c1cn(CC(=O)Nc2ccccc2Cl)c2ccccc12,54.3,–,–,–,–
O=C(Nc1nc(-c2ccccn2)cs1)[C@@H]1CCCN1S(=O)(=O)c1cccs1,·,·,91.0,·,·
CN(C)S(=O)(=O)c1ccc(C(=O)N2CCC(c3nnc(-c4ccc(F)cc4)o3)CC2)cc1,·,·,–,·,·
COc1ccc(CCC(=O)NCCn2ccnc2C2CC2)cc1,·,·,–,·,·
O=C(Nc1nnc(-c2ccc3c(c2)OCCO3)o1)c1cccc(NS(=O)(=O)c2ccc(F)cc2)c1,·,·,32,·,·
CC(=NN1CCCCCC1)c1c(O)n(C2CCCCC2)c(=O)[nH]c1=O,·,·,–,·,·
CCCNc1nc(SC)nc2c1cnn2CCNC(=O)c1c(-c2ccccc2Cl)noc1C,·,·,62.5,·,·
COc1ccc(Br)cc1CNC(=O)C1CCCN(S(=O)(=O)N2CCC(C)CC2)C1 (stereo not given),–,·,·,·,–
NC(=NOC(=O)c1ccccc1)c1ccccn1,·,·,–,·,·
C(/C=C/c1ccccc1)=Nn1cnnc1,·,·,–,·,·

# Screening results deposited in PubChem by several laboratories.
